Sampled rows, rich in hits. Any-hit rate of the full collection: about 4.1%.
AMA1-RON2 inh – inhibitors of Plasmodium falciparum AMA1-RON2 interaction | AlphaScreen AMA1-biotinylated RON2 peptide binding | Potency, µM (doses to about 58.2 µM), without a hit: at the top dose activity change, negative = inhibition, actives largely listed as inhibitors | hit rate 0.2% among 360,000;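 further: 0% = vehicle wells and -100% = peptide control; nearly all actives have a fitted effect of over 45% in size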
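AMA1 (3D7) with his tag at 25 nM final met compounds first, then biotinylated RON2 peptide at 25 nM; detection used donor plus acceptor beads, 10 µg/mL apiece, read by AlphaScreen after 30 min at room temperature.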
AmpC inh no detg – inhibitors of E. coli AmpC beta-lactamase without detergent; AmpC nitrocefin hydrolysis, absorbance 480 nm, 0.0001% Triton; Potency, µM (doses to about 57.1 µM), for the others: at the highest dose activity change, negative = inhibition, usual class: inhibitors; hit rate 0.52% among 330,000;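 further: plate controls were no compound for no effect and no enzyme for full effect; nearly all actives have a fitted effect of over 20% in size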
Target sequence (P00811 whole entry, looked up): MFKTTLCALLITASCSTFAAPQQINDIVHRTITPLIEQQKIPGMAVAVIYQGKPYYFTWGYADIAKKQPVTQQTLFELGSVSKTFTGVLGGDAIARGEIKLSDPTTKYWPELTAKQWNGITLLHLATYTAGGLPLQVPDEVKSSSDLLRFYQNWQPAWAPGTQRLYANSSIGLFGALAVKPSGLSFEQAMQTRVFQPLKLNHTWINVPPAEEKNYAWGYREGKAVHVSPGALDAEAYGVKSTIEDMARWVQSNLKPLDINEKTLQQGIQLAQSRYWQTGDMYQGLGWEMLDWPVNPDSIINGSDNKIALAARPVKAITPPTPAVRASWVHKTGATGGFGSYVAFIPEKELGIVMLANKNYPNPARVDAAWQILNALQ
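20 mM phosphate pH 7.0 + 0.01% (detergent screen) or 0.0001% Triton X-100; 5.3 nM AmpC reagent; cpd preinc 15 min RT; nitrocefin (800 uM stock) to start; A480 q20 s × 4 min; Activity was normalised to no-enzyme and no-compound control wells.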
AmpC detergent – AmpC beta-lactamase inhibition with detergent present | P00811 | AmpC hydrolysis of nitrocefin, absorbance 480 nm, 0.01% Triton | Potency, µM (titrated, usually from 114 µM), inactives show at the top dose activity change, negative = inhibition, hits mostly inhibitors | hit rate 0.041% among 370,000 | AID 485294;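 further: 0% = no-compound wells and -100% = no-enzyme wells; nearly all actives have a fitted effect of over 25% in size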
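20 mM phosphate pH 7.0 + 0.01% (detergent screen) or 0.0001% Triton X-100; 5.3 nM AmpC reagent; cpd preinc 15 min RT; nitrocefin (800 uM stock) to start; A480 q20 s × 4 min; Activity was normalised to no-enzyme and no-compound control wells.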
Sm TGR block – S. mansoni TGR enzyme inhibition | purified TGR, DTNB reduction, TNB absorbance 405 nm | hit rate 3% among 360,000 | Potency, µM (highest dose often 114 µM), inactives show top-dose activity change, negative = inhibition, most hits filed as inhibitors | AID 485364 | Q962Y6; further: nearly all actives have a fitted effect of over 60% in size
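Kinetic colorimetric format: TGR-catalysed, NADPH-driven DTNB reduction monitored via TNB absorbance. Enzyme dispensed at 20 nM; compound exposure 15 min at room temperature before reaction start.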
FMDV inh – antivirals against foot and mouth disease virus; FMDV antiviral cell-based qHTS; Potency, µM (series often up to 57.9 µM), for the others: at the top dose activity change, negative = inhibition, most hits filed as inhibitors; AID 1159524; hit rate 1.2% among 410,000; calls by dose curve; tested in HEK293T cells; further: read-out not given here; nearly all actives have a fitted effect of over 45% in size
Numbers without * were called inactive; ? = inconclusive; nt = not tested or not shown; ! = a repeat was not active; [ ] = remark or other dose. Unless noted, the call rests on the fitted dose curve; in most records, active means well fitted curve in the direction sought with a large enough effect; inconclusive means small, poorly fitted or top-dose-only effect, or another doubt; inactive means no such curve, though single readings can be large; an effect the other way counts as inactive or inconclusive. Unless noted, on the % scale 0 is the no-effect control and ±100 the full control effect; potency means the concentration at half of the fitted maximal effect.

SMILES | AMA1-RON2 inh | AmpC inh no detg | AmpC detergent | Sm TGR block | FMDV inh
O=c1oc2ccccc2cc1-c1cn2cc(Cc3ccc(Br)cc3)sc2n1 | nt | nt | -7.4% | 5.3% | 51.3%
Cc1ccc(C2CC(c3cccs3)=NN2C(=O)CCl)cc1 (centres undefined) | 4.6% | ? | -11.1% | 2.51µM* | 17.8µM*
COc1ccc(C(=O)Nc2nc3n(n2)C(c2ccc(Cl)cc2)C=C(c2ccccc2)N3)cc1OC (centres undefined) | nt | nt | 20.1% | 22.4µM* | ?
O=C(NCc1ccc(F)cc1)C(=O)NCC(c1ccc2c(c1)OCO2)N1CCOCC1 (centres undefined) | nt | nt | 6.4% | 5.6% | 0.0%
Cc1nn(CC(=O)NCCc2ccccc2)c(=O)c2nn(-c3ccccc3)c(C)c12 | nt | nt | -3.2% | 0.8% | 13.7%
O=C(Nc1nc2ccc(F)cc2s1)c1nc(S(=O)(=O)Cc2ccccc2F)ncc1Cl | nt | nt | 1.5% | ? | ?
CCNC(=S)Nc1ccc(Cc2ccncc2)cc1 | 6.0% | -16.2% | -6.1% | -16.4% | 9.6%
CCCC1(c2ccccc2)NC(=O)N(CC(=O)Nc2cc(OC)cc(OC)c2)C1=O (centres undefined) | -13.8% | -29.3% | -13.2% | -15.1% | -6.7%
COCC1CCCN(Cc2ccc3c(c2)CN(C(=O)c2ccc(-n4cccn4)cc2)CCO3)C1 (centres undefined) | nt | nt | nt | nt | -5.0%
O=c1c2ccccc2nc2n1CCS2 | -8.9% | -10.4% | ? | 2.9% | -7.2%
N#Cc1ccccc1N1CCN(C(=O)c2ccc(NC(=O)c3ccc(Br)o3)cc2)CC1 | -12.3% | -40.2% | -0.7% | 28.2µM* | -11.3%
O=C(Nc1c2c(nn1-c1ccc(Cl)cc1)CS(=O)(=O)C2)c1cccc(F)c1 | nt | nt | 2.2% | -6.3% | 0.0%
c1cncc(-c2nc(NCC3COc4ccccc4O3)c3ccccc3n2)c1 (centres undefined) | -4.8% | -0.8% | 2.6% | -13.7% | 22.4µM*
CN(C)c1ccc(C(=O)c2ccccc2)cc1 | 3.3% | -20.5% | 2.0% | -2.4% | 20.1%
COc1ccc(CN(C(=O)c2ccco2)C2CCS(=O)(=O)C2)cc1 (centres undefined) | 19.7% | -16.3% | -19.1% | 8.6% | -16.6%
O=C1CSC(=S)N1/N=C/C=C/c1ccccc1 | 24.9% | ? | ? | 15.8µM* | 12.0%
Cc1ccc(-c2nc3cnccn3c2Nc2ccc3c(c2)OCO3)o1 | -18.0% | 2.82µM* | ? | 50.1µM* | -28.2%
N#Cc1nc(COc2ccc(-c3ccccc3)cc2)oc1NCCCN1CCOCC1 | -14.4% | 189.7% | -9.8% | -8.7% | ?
COc1ccc(C(=O)NCCN2Cc3ccccc3OC(c3ccsc3)C2)c(OC)n1 (centres undefined) | nt | nt | nt | nt | -9.8%
O=C(O)CN1C(=O)c2cccc3c(Br)ccc1c23 | 0.7% | -18.6% | -7.8% | -32.9% | -1.3%
COc1ccccc1-c1nn2c(-c3ccco3)nnc2s1 | -11.2% | 66.3% | -13.4% | ? | 72.3%
N#CCCn1cc(/C=N/O)c(-c2ccc(Cl)cc2)n1 | 3.4% | -9.8% | ? | 15.4% | -0.8%
COCCCNC(=O)NC(CCC(C)C)c1c(-n2cccc2)sc2c1CCN(C)C2 (centres undefined) | nt | nt | 13.4% | -24.3% | -11.7%
Cc1cc(C)nc(SC2CC(=O)N(c3ccc(Br)cc3)C2=O)n1 (centres undefined) | 4.4% | 1.9% | 5.9% | 50.1µM* | -6.5%
COc1cc(Cl)c(C)cc1NC(=O)CCc1c(C)nc2c3cccnc3nn2c1C | nt | nt | 8.3% | -13.8% | 0.0%
SMILES | AMA1-RON2 inh | AmpC inh no detg | AmpC detergent | Sm TGR block | FMDV inh
Oc1cccc(NC(=S)Nc2cccnc2)c1 | -23.1% | -21.9% | -2.6% | 50.1µM* | 2.5%
Cn1c(SCc2cccc([N+](=O)[O-])c2)nc2ccccc2c1=O | -16.5%[11.6 µM] | 10.6% | -0.7% | -4.5% | 20µM*
Cc1ccc(C)c(NC(=O)c2ccccc2O)c1 | -12.5% | -31.1% | ? | 6.6% | -20.2%
COc1ccccc1N1CCN(Cc2ccc(C(=O)O)cc2)CC1 | 8.6% | -24.4% | 1.7% | 0.8% | 9.1%
C=CCOc1ccc(C2C3=C(CCCC3=O)N(CC(=O)O)C3=C2C(=O)CCC3)cc1OCC | -10.4% | -3.4% | 2.5% | 44.7µM* | -4.8%
O=C1COc2ccc(N3C(=O)C=CC3=O)cc2N1 | nt | -17.0% | ? | 0.398µM* | nt
CN(Cc1ccccc1)C(=O)COC(=O)/C=C/c1ccco1 | 7.2% | -5.6% | 8.7% | 3.55µM* | 29.0%
CCOC(=O)C1CCCN(Cc2cc(OC)c(O)c(OC)c2)C1 (centres undefined) | -4.0% | -17.8% | ? | 15.8µM* | 19.0%
Cc1ncc2c(c1CNC(=O)c1ccc3c(c1)OCO3)CCN(C(=O)/C=C/c1ccc(Cl)cc1)C2 | nt | nt | nt | nt | -10.9%
O=C(Nc1cccc(C(F)(F)F)c1)c1csc(-c2ccncc2)n1 | -9.0% | 53.3% | -7.4% | -11.1% | 100µM*
O=C(NCc1ccco1)C1OCCc2ccccc21 (centres undefined) | 4.8% | -29.3% | -3.9% | 22.4µM* | -7.1%
CCC(C)(C)n1nnnc1CN1CCc2ccccc21 | -1.9% | -27.9% | ? | 7.08µM* | -16.2%
O=S(=O)(c1ccccc1F)N(Cc1ccco1)Cc1nnc(-c2ccccc2Br)o1 | -0.3% | -9.2% | -9.9% | 15.8µM* | -23.0%
Cc1cccc(N2CCN(C(=O)c3noc4c3COc3ccc(C)cc3-4)CC2C)c1 (centres undefined) | -16.6% | -17.3% | -11.8% | 5.62µM*! | -27.7%
CCc1ccccc1-n1cnc2cc(C(=O)NC3CCCCCC3)ccc21 | nt | nt | 3.0% | 1.0% | 9.5%
Cc1ccnc(SC2CC(=O)N(c3ccc(Cl)cc3)C2=O)n1 (centres undefined) | 1.1% | -6.6% | -6.3% | 50.1µM* | 0.0%
COc1ccc(C=C2CS(=O)(=O)CC(=Cc3ccc(OC)cc3)C2=O)cc1 | -8.5% | nt | nt | nt | 12.6µM*
O=C(COc1ccccc1Cl)NCC1(N2CCOCC2)CCCCC1 | nt | nt | -0.7% | -12.6% | -22.6%
COc1ccc(N2CCN(C(=O)COc3ccccc3C#N)CC2)cc1 | nt | nt | -2.6% | -3.8% | 1.6%
O=C1/C(=C/c2ccccc2)C[C@@]2(O)[C@H]3Cc4ccc(O)c5c4[C@@]2(CCN3CC2CC2)C1O5 (some centres undefined) | 12.3% | -21.2% | nt | nt | 10µM*
Cc1ccc(S(=O)(=O)c2nc(-c3ccccc3Cl)oc2N2CCCCCC2)cc1 | nt | nt | 2.9% | ? | 25.5%
Oc1ccc2ccccc2c1CNc1ccccn1 | -4.2% | -37.1% | -4.1% | 2.24µM* | -3.8%
COc1ccccc1N(C)S(=O)(=O)c1ccc(C(=O)Nc2cccc(S(=O)(=O)N3CCOCC3)c2)cc1 | -5.6% | nt | nt | nt | 25.1µM*
